Consider nine compounds from PubChem BioAssay.

Each structure is given as a SMILES string. Active and inactive are the calls of the source. Unless noted, no rule for the calls is given here.

A short description of assay [1]: HepG2 liver cancer cell viability effects, profiling panel, resazurin fluorescence, 24 h, PK04 Diversity Set (AID 1172). The note with it: higher = more signal. Background: Alamar Blue is a resazurin reagent that responds to reducing activity.
Assay [2] in a line: basal S. cerevisiae growth modulation, no modifier, primary screen, OD600, strain BY4716, 24 h, basal condition (AID 1173). Conditions: OD600, 24 h, higher = more signal, called active from +8 up or from −8 down.
The nature of assay [3]: MM1S myeloma cell viability, profiling panel, resazurin fluorescence, basal, 24 h, PK04 Diversity Set (AID 1174).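 Also: MM1S multiple myeloma cell line.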 Conditions: higher = more signal, called active from +8 up or from −8 down.
Assay [4] concerns the target Dihydroorotate dehydrogenase (quinone), mitochondrial (Plasmodium falciparum (isolate 3D7)) (UniProt Q08210). The assay can be described thus: PfDHODH enzyme inhibitors, primary screen, biochemical, C-terminal His tag, absorbance 600 nm (AID 1175).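 Also: recombinant parasite enzyme with a five histidine tag at its C terminus.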 The note with it: DCIP absorbance 600 nm, higher = more signal, called active from +8 up or from −8 down.
The nature of assay [5]: P. aeruginosa biofilm formation inhibitors, primary screen, strain PAO1, LB-PBS medium, absorbance 600 nm (AID 1176). The note with it: P. aeruginosa PAO1 growth/biofilm, A600, 12 h; higher = more signal.
Assay [6] is described as follows: S. cerevisiae RM11-1a growth modifiers, primary screen, strain RM11-1a, OD600, basal, 24 h (AID 1177).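 Also: cultures grown under basal conditions with no added stressor.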 Conditions: OD600, 24 h, higher = more signal, called active from +8 up or from −8 down.
Assay [7] is described as follows: E. coli acrAB mutant growth effects, primary screen, E. coli filamentation inducers, strain DRC39, OD650, 24 h (AID 1178).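 Also: growth measured as culture turbidity by optical density at 650 nm.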 The note with it: higher = more signal, called active from +8 up or from −8 down.
A short description of assay [8]: E. coli acrAB mutant growth effects, primary screen, E. coli filamentation inducers, strain DRC39, OD650, 48 h (AID 1179).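 Also: screen aims at cell division blockers that make cells filament.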 The note with it: E. coli DRC39 delta-acrAB growth, higher = more signal, called active from +8 up or from −8 down.
The nature of assay [9]: RPMI8226 myeloma cell viability, profiling panel, resazurin fluorescence, basal, 24 h, PK04 Diversity Set (AID 1180).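 Also: RPMI8826 multiple myeloma cell line at 5000 cells per well.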 Conditions: higher = more signal.
Assay [10] deals with E3 ubiquitin-protein ligase XIAP (Homo sapiens) (UniProt P98170). The assay can be described thus: XIAP binders, primary screen, biophysical, small-molecule microarray, fluorescence 635 nm (AID 1181).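 Also: score merges 667 nm emission and signal to noise over triplicate slides.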 Conditions: small-molecule microarray binding, higher = more signal.
Sequence of E3 ubiquitin-protein ligase XIAP (Homo sapiens) (P98170 whole entry, looked up): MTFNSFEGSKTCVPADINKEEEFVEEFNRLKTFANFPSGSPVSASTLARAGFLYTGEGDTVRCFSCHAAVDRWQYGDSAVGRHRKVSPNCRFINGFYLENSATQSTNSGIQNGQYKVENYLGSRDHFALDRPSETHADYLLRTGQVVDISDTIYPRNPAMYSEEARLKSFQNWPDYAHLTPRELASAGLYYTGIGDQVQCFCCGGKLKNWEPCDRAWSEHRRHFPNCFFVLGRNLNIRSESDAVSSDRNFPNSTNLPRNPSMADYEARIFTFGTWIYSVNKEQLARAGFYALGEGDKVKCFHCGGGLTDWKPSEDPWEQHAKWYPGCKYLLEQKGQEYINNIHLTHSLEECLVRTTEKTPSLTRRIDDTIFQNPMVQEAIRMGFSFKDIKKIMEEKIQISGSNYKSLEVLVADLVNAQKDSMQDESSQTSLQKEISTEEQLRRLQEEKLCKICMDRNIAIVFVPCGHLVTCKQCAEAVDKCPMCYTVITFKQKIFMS
The subject of assay [11] is XIP peptide (Xip251-270) binding. The assay can be described thus: small-molecule binders of XIP peptide, primary screen, biochemical, small-molecule microarray, fluorescence 635/667 nm, 0.1 µg/mL protein (AID 1182). Conditions: fluorescent protein binding, 635 nm, higher = more signal, called active from +8 up or from −8 down.
The test system of a further assay is XIP peptide (Xip251-270). The assay can be described thus: small-molecule binders of XIP peptide, primary screen, biochemical, small-molecule microarray, fluorescence 635/667 nm, 0.5 µg/mL protein (AID 1183). The note with it: small-molecule microarray binding, fluorescence 635 nm; higher = more signal.
Assay [12] is described as follows: Plasmodium falciparum growth inhibition, primary screen, strain 3D7, DAPI fluorescence, 100 nL (AID 1184).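 Also: parasites grown inside human red blood cells in medium with human serum.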 The note with it: P. falciparum 3D7 growth, 3 d, higher = more signal.
The target of assay [13] is Homeobox protein Hox-A13 (Mus musculus) (UniProt Q62424). In words: inhibitors of HoxA13-DNA binding, primary screen, biochemical, fluorescence polarization, labeled oligonucleotide (AID 1185). Conditions: 15 min, higher = more signal, called active from +8 up or from −8 down. Background: Polarisation of emitted light reports the rotation of a fluorescent probe.
Sequence of Homeobox protein Hox-A13 (Mus musculus) (Q62424 whole entry, looked up): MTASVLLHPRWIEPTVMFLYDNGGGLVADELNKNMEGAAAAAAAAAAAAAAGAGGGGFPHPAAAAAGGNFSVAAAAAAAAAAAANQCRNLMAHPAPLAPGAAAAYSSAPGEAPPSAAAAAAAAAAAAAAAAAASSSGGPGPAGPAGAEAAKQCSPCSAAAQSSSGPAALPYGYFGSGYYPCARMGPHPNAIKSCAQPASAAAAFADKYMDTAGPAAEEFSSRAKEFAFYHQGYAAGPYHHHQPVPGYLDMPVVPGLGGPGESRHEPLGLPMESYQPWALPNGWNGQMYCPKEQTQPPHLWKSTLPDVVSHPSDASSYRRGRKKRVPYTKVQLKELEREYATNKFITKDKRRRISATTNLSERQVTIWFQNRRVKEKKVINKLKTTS
Assay [14] is described as follows: inhibitors of hydroxyurea-induced Chk1 phosphorylation, primary screen, imaging, HeLa, phospho-Chk1 antibody, percent positive cells (AID 1186). Conditions: hydroxyurea-induced phospho-Chk1 immunofluorescence imaging, higher = more signal.
A short description of assay [15]: inhibitors of hydroxyurea-induced Chk1 phosphorylation, primary screen, imaging, HeLa, phospho-Chk1 nuclear intensity (AID 1187). Conditions: hydroxyurea-induced phospho-Chk1 immunofluorescence imaging, higher = more signal.

Sequence of Dihydroorotate dehydrogenase (quinone), mitochondrial (Plasmodium falciparum (isolate 3D7)) (Q08210 whole entry, looked up): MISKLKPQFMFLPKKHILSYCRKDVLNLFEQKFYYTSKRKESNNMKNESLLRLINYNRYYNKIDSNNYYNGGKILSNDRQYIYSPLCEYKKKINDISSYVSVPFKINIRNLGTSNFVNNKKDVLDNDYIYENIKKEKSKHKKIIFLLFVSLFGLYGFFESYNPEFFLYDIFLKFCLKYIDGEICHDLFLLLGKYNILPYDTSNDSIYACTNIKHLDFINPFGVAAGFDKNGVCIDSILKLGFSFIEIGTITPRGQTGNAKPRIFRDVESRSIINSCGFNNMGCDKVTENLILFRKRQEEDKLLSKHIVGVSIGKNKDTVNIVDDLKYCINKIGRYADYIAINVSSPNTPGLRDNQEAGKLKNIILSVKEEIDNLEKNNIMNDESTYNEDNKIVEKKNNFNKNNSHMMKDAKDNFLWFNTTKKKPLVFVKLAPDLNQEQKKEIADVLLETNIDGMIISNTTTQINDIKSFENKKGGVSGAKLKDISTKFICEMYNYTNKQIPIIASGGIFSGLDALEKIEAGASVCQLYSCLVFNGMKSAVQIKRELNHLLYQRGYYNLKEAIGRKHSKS

Turning to `CCOC(=O)C1=C[C@@H](c2ccccc2)N(S(=O)(=O)c2ccc(C)cc2)[C@H]1c1ccc(F)cc1`, the z-score in assay [1] was -0.296; in assay [2], 1.87 (inactive); in assay [3] it was -0.648 (inactive); in assay [5], 0.216 (inactive); in [6], 2.33 (inactive); in assay [7], -0.213 (inactive). The z-score in [8] was -0.283 (inactive); in assay [9], -2.21; in assay [12] it was -2.17; in assay [13], -0.178 (inactive); in assay [14], 0.0332 (inactive); in assay [15], -0.293 (inactive). In addition, the composite z-score in [4] is -0.102 (inactive); in [10], 0.155; in assay [11], 0.346 (inactive); in the assay on XIP peptide (Xip251-270), 0.382.
As to `C[C@]1(C(=O)NCCN2CCOCC2)c2ccccc2C(=O)N(Cc2ccccc2)[C@H]1c1ccc(CO)cc1`, the z-score in [1] is 0.702; in [2] it was -0.46 (inactive); in assay [3] it was 0.402 (inactive); in assay [5], 0.662 (inactive); in assay [6], 1.2 (inactive); in assay [7] it was 0.223 (inactive). Further, the z-score in assay [8] was 0.134 (inactive); in assay [9], 0.85; in [12], -1.22; in assay [13] it was -3.99 (inactive); in assay [14], 0.0553 (inactive); in assay [15], 0.0648 (inactive). The composite z-score in [4] is 1 (inactive); in [10], 0.144; in assay [11] it was 0.946 (inactive); with XIP peptide (Xip251-270), 0.78.
Regarding `O=C1O[C@H](c2ccccc2)[C@H](c2ccccc2)N2[C@H]1[C@@H](C(=O)Nc1nc3ccccc3s1)[C@]1(C(=O)Nc3ccc(C#CC4=CCCCC4)cc31)[C@H]2c1ccccc1OCCO`, the z-score is 0.111 in assay [1]; 1.86 (inactive) in [2]; -0.912 (inactive) in assay [3]; 2.73 (inactive) in assay [5]; 2.71 (inactive) in assay [6]; -1.27 (inactive) in [7]. The z-score in assay [8] is -1.24 (inactive); in assay [9], -0.711; in assay [12], -2.09; in assay [13] it was -9.05 (active); in [14], 0.205 (inactive); in [15], 0.375 (inactive). Moreover, the composite z-score was 0.835 (inactive) in assay [4], 0.0705 in assay [10], 0.0485 (inactive) in [11] and 0.0555 in the assay on XIP peptide (Xip251-270).
Turning to `CC[C@@H]1C=C(C(=O)O)[C@H](c2ccccc2)N1S(=O)(=O)c1ccc([N+](=O)[O-])cc1`, the z-score in assay [1] is 0.244; in assay [2] it was 0.736 (inactive); in [3] it was -0.253 (inactive); in assay [5], -0.461 (inactive); in assay [6], -0.1 (inactive); in assay [7], -2.44 (inactive). Further, the z-score in assay [8] was -1.84 (inactive); in assay [9] it was 0.0416; in assay [12], -1.01; in assay [13], -3.73 (inactive); in assay [14], -0.0036 (inactive); in assay [15], -0.3 (inactive). In addition, the composite z-score in [4] is 0.264 (inactive); in assay [10] it was 0.101; in [11], -0.0477 (inactive); with XIP peptide (Xip251-270), 0.729.
On to `COCCCNC(=O)[C@@H]1c2ccccc2C(=O)N(CC23CC4CC(CC(C4)C2)C3)[C@H]1c1ccc(CO)cc1`, for which the z-score was 0.172 in assay [1]; -0.323 (inactive) in assay [2]; -0.104 (inactive) in assay [3]; 0.87 (inactive) in assay [5]; 0.208 (inactive) in [6]; 0.0488 (inactive) in assay [7]. For the same compound, the z-score is -0.543 (inactive) in assay [8]; 0.0917 in [9]; -1.95 in assay [12]; -4.65 (inactive) in assay [13]; -0.546 (inactive) in assay [14]; -0.786 (inactive) in assay [15]. Besides, the composite z-score was 0.297 (inactive) in [4], 0.03 in assay [10], 0.428 (inactive) in assay [11] and -0.518 in the assay on XIP peptide (Xip251-270).
On to `CCCC=C(CCC)[C@@H](NC(=O)c1ccc(C(F)(F)F)cc1)c1ccccc1`, for which the z-score was -0.421 in assay [1]; 0.79 (inactive) in [2]; -0.507 (inactive) in assay [3]; 4.02 (inactive) in assay [5]; 0.513 (inactive) in assay [6]; 0.0948 (inactive) in [7]. In addition, the z-score in assay [8] is -0.221 (inactive); in assay [9], -0.996; in assay [12] it was -1.55; in assay [13] it was -0.261 (inactive); in assay [14], 0.128 (inactive); in assay [15] it was 0.29 (inactive). In addition, the composite z-score in [4] is -3.63 (inactive); in assay [10], -0.253; in assay [11], 0.177 (inactive); in the assay on XIP peptide (Xip251-270), 0.144.
As for `N#Cc1ccc(NN2C(C(O)CCc3ccccc3)C=CC3C(=O)N(c4ccccc4)C(=O)C32)cc1` (centres undefined), the z-score in [1] was -0.618; in [2] it was -0.333 (inactive); in [3], -0.611 (inactive); in [5], 1.01 (inactive); in assay [6] it was -1.97 (inactive); in assay [7], 0.143 (inactive). The z-score in [8] is 0.7 (inactive); in [9], -0.152; in assay [12], 0.484; in assay [13] it was -4.3 (inactive); in [14], -0.13 (inactive); in assay [15] it was -0.424 (inactive). Besides, the composite z-score in assay [4] is -2.09 (inactive); in [10] it was -0.127; in assay [11], 1.15 (inactive); in the assay on XIP peptide (Xip251-270), -0.279.
Consider `COCCOC(=O)N1C(=O)[C@@]2(c3cc(C#CC4=CCCCC4)ccc31)[C@H](C(=O)NC[C@H](O)c1ccccc1)[C@H]1C(=O)O[C@H](c3ccccc3)[C@H](c3ccccc3)N1[C@@H]2c1ccccc1OCCO`, for which the z-score was -1.57 in [1]; 1.76 (inactive) in [2]; -4.83 (inactive) in assay [3]; 3.52 (inactive) in assay [5]; 2.69 (inactive) in assay [6]; -0.504 (inactive) in assay [7]. Moreover, the z-score in assay [8] was -0.542 (inactive); in assay [9], -4.64; in assay [12], -2.02; in [13] it was 1.22 (inactive); in assay [14], 0.443 (inactive); in assay [15], 0.384 (inactive). The composite z-score in [4] was 0.271 (inactive); in [10], 0.175; in [11], 0.51 (inactive); with XIP peptide (Xip251-270) it was 0.681.
On to `O=C1NC(=O)C2C1C=CC(C(O)C=Cc1ccc([N+](=O)[O-])cc1)N2Nc1ccccn1` (centres undefined), for which the z-score was -0.629 in [1]; -0.203 (inactive) in [2]; -0.373 (inactive) in assay [3]; 1.23 (inactive) in [5]; 0.086 (inactive) in assay [6]; 0.195 (inactive) in assay [7]. Moreover, the z-score in assay [8] is -0.466 (inactive); in assay [9], -0.742; in assay [12], -0.304; in assay [13] it was -1.88 (inactive); in assay [14], -0.746 (inactive); in [15] it was -0.987 (inactive). Further, the composite z-score was 0.643 (inactive) in assay [4], 0.289 in assay [10], 0.433 (inactive) in [11] and 0.792 in the assay with XIP peptide (Xip251-270).
